From PubChem
AmpC no deterg: qHTS Inhibitors of AmpC Beta-Lactamase (assay without detergent) | Potency, µM (titrated, usually from 57.1 µM), for the others: at the top dose activity change, negative = inhibition, most hits filed as inhibitors | 0.52% of 330,000 active | AmpC nitrocefin hydrolysis, absorbance 480 nm, 0.0001% Triton | P00811;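 further: plate controls were no compound for no effect and no enzyme for full effect; nearly all actives have a fitted effect of over 20% in size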
Target sequence (P00811 whole entry, looked up): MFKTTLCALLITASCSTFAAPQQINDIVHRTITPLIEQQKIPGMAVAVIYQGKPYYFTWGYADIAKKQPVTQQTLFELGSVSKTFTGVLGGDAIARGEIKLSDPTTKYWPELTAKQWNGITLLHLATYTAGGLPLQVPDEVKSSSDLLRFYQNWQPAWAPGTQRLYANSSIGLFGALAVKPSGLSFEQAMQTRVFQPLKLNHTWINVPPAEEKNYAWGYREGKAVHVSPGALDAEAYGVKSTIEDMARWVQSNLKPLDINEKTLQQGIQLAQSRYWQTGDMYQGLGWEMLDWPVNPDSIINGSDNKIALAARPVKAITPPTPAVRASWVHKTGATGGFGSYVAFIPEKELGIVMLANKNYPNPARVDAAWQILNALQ
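AmpC (5.3 nM in the dispensed reagent) in 20 mM phosphate pH 7.0 with 0.01% (detergent screen) or 0.0001% Triton X-100 was preincubated with compounds for 15 min at room temperature. Nitrocefin was then added from an 800 uM solution, and hydrolysis was followed at 480 nm.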
Sm TGR inh: qHTS Assay for the Inhibitors of Schistosoma Mansoni Peroxiredoxins | Schistosoma mansoni thioredoxin glutathione reductase (TGR), Q962Y6 | purified TGR, DTNB reduction, TNB absorbance 405 nm | Potency, µM (series often up to 114 µM), for the others: at the highest dose activity change, negative = inhibition, usual class: inhibitors | 3% of 360,000 active | AID 485364, 2010; further: nearly all actives have a fitted effect of over 60% in size
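First, TGR (20 nM dispensed) and NADPH were mixed with compound. Second, a 15 min room-temperature incubation followed. Third, further NADPH and then DTNB were added to start the reaction. Finally, TNB absorbance was monitored kinetically.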
FMDV antiviral: High Throughput Screening for Foot and Mouth Disease Virus Antivirals | Potency, µM (doses to about 57.9 µM), for inactives: at the highest dose activity change, negative = inhibition, actives largely listed as inhibitors | 1.2% of 410,000 active | FMDV antiviral cell-based qHTS | AID 1159524, 2015; calls by dose curve; tested in HEK293T cells; further: read-out not given here; nearly all actives have a fitted effect of over 45% in size
AmpC inh detg: qHTS Inhibitors of AmpC Beta-Lactamase (assay with detergent); AmpC hydrolysis of nitrocefin, absorbance 480 nm, 0.01% Triton; AID 485294, 2010; Potency, µM (series often up to 114 µM), inactives show at the top dose activity change, negative = inhibition, most hits filed as inhibitors; P00811; 0.041% of 370,000 active;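 further: 0% = no-compound wells and -100% = no-enzyme wells; nearly all actives have a fitted effect of over 25% in size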
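20 mM phosphate pH 7.0 + 0.01% (detergent screen) or 0.0001% Triton X-100; 5.3 nM AmpC reagent; cpd preinc 15 min RT; nitrocefin (800 uM stock) to start; A480 q20 s × 4 min; Activity was normalised to no-enzyme and no-compound control wells.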
AMA1 RON2 block: qHTS for Inhibitors of AMA1-RON; Towards Development of Antimalarial Drug Lead: Primary Screen | Plasmodium falciparum AMA1 (3D7) - RON2 peptide interaction | AlphaScreen AMA1-biotinylated RON2 peptide binding | Potency, µM (highest dose often 58.2 µM), for the others: top-dose activity change, negative = inhibition, actives largely listed as inhibitors | 0.2% of 360,000 active | AID 720542, 2013;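 further: 0% = vehicle wells and -100% = peptide control; nearly all actives have a fitted effect of over 45% in size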
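AMA1 (3D7) with his tag at 25 nM final met compounds first, then biotinylated RON2 peptide at 25 nM; detection used donor plus acceptor beads, 10 µg/mL apiece, read by AlphaScreen after 30 min at room temperature.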
Numbers without * were called inactive; ? = inconclusive; . = no result given. Most compounds without a hit are left out; they make up all but 4.1% or so of the library. Unless noted, the call rests on the fitted dose curve; in most records, active means well fitted curve in the direction sought with a large enough effect; inconclusive means small, poorly fitted or top-dose-only effect, or another doubt; inactive means no such curve, though single readings can be large; an effect the other way counts as inactive or inconclusive. Unless noted, on the % scale 0 is the no-effect control and ±100 the full control effect; potency means the concentration at half of the fitted maximal effect.

SMILES | AmpC no deterg | Sm TGR inh | FMDV antiviral | AmpC inh detg | AMA1 RON2 block
O=c1[nH]c2cc3c(cc2cc1CN(Cc1nnnn1CC1CCCO1)C1CCCC1)OCO3 (stereo not drawn) | 0% | 25µM* | 19% | -5% | 0%
COc1cccc(CNC(=O)c2cnn(-c3ncc4c(n3)-c3ccccc3CCC4)c2C)c1OC | . | . | 43% | . | .
Cc1nn(Cc2ccc(Cl)cc2)c(C)c1NC(=O)c1noc2c1CCc1ccccc1-2 | 13% | 3% | 40µM* | 20% | -6%
Cc1ccc(-n2nc(C)c3c(=O)[nH]c(C(F)(F)F)nc32)cc1 | -7% | 0% | . | -1% | .
CC(C)c1ccc(N2C(=O)NC(=O)/C(=C/C=C/c3ccco3)C2=O)cc1 | -56% | ? | 13µM* | ? | -15%
COc1cc(C(=O)N/N=C/c2coc3ccccc3c2=O)cc(OC)c1OC | -28% | 45µM* | -15% | -14% | 60%
CN(C)c1cc(-c2ccc(Cl)c(Cl)c2)oc(=O)c1Cl | -8% | 40µM* | 14% | -5% | 11%
CC(=O)Nc1ccc(NC(=O)c2ccc3c(c2)N(Cc2cccc(Cl)c2)C(=O)c2ccccc2S3=O)cc1 (stereo not drawn) | . | 1% | -22% | -1% | .
Cn1c(=O)c2cn(-c3ccccc3)cc2n(C)c1=O | -5% | -4% | 11% | 3% | 4%
Cc1sc2nc(CN3CCCC3)nc(Cl)c2c1C | -40% | 7.1µM* | -22% | ? | 1%
Cc1ccccc1-n1nnnc1Sc1nnnn1-c1ccccc1 | -24% | -29% | 8.9µM* | 2% | 5%
O=C(OCc1nnc(-c2ccccc2)o1)c1ccc(Cl)cc1 | 4% | . | -17% | 5% | 20%
CN(C)c1c(-c2ccccc2)cc(-c2ccccc2)[nH]c1=O | -26% | 16µM* | . | -4% | .
CCC(CC)C(=O)N1CCc2cc(OC)c(OC)cc2C1COc1ccccc1OC (stereo not drawn) | . | -4% | -20% | -3% | .
CCOc1ccc(NC(=O)Cn2ncc3c2-c2cc(C)ccc2OC3)cc1 | . | 7% | -21% | 4% | .
Cc1ccc2occ(CN3CCN(c4ccccc4)CC3)c(=O)c2c1 | 0% | 25µM* | 7% | ? | -8%
CCOc1cccc(C(=O)Nc2nnc(-c3ccco3)s2)c1 | -42% | ? | -38% | -3% | -13%
O=C(NCc1cccnc1)c1ccccc1NS(=O)(=O)c1ccc(F)cc1F | -14% | 40µM* | -13% | -1% | 4%
CCOC(=O)c1c(NC(=S)Nc2ccccc2)sc2c1CC(C)(C)SC2 | -45% | ? | 8% | -5% | 36%
CC(=O)OC/C=C(\C)CC/C=C(\C)CC/C=C(\C)CC/C=C(\C)CC/C=C(\C)CC/C=C(\C)CC/C=C(\C)CC/C=C(\C)CCC=C(C)C | . | . | -7% | . | .
Cc1ccccc1Nc1c(-c2ccsc2)nc2c(C)cccn12 | . | 0% | ? | 15% | .
FC(F)(F)c1ccc(C2Nc3cccc4cccc(c34)N2)cc1 | -32% | 20µM* | -16% | ? | -9%
O=C(CCSc1ccccc1)NCCSCc1ccco1 | 2% | -36% | 2% | -12% | -4%
Cc1occc1C(=O)NCCN1Cc2ccccc2OC(c2ccccc2F)C1 (stereo not drawn) | . | . | 4% | . | .
Cc1ccc(C(=O)Nc2cccc(-c3nc(CNC(=O)c4cccc(C)c4C)c(C)o3)c2)s1 | . | . | -25% | . | .
O=C(C1CCC1)N(CCc1ccccc1)Cc1nc2ccccc2c(=O)[nH]1 | -7% | 2% | -26% | -10% | 54%
COCCNC(=O)CSc1nc2cc3c(cc2c(=O)n1CCCC(=O)NCc1ccc2c(c1)OCO2)OCO3 | . | -7% | 6% | 2% | .
CCn1cc(C(=O)NCc2ccc3c(c2)OCO3)c(=O)c2cc(F)c(N3CCN(C(=O)c4ccco4)CC3)cc21 | 250% | 2% | 14µM* | 3% | -1%
